In PubChem BioAssay AID1159580 (chemical genetic matrix, 2015):
Where “and” joins values, the source holds several entries; their conditions need not be identical. Equal entries are not always repeated. The campaign covered roughly 5,500 compounds. About 2,000 (36%) were called active. About 18% were inconclusive and are not listed. The list shows a part of the results. Unmarked numbers belong to inactive results. Rule as the data show it: active = normalized growth mostly below about 0.91 (no sharp cut-off); inconclusive = no clear call, values can overlap the other calls; inactive = mostly above about 0.92. Where a SMILES comes first, the peptide text is derived from it. [ ]: non-standard residue; d: D form. Orn = NCCC[CH](N)C(=O)O

Test: chemical genetic growth profiling, strain panel (AID 1159580);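 also: tested at 20 µM; growth read once vehicle control cultures reached saturation at 30 °C; 1 = growth at the plate median or of vehicle wells; lower values mean less growth of the strain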
Conditions: S. cerevisiae deletion strains, growth OD

SMILES: CC(C)CC1NC(=O)C(CCCN)NC(=O)C(C(C)C)NC(=O)C2CCCN2C(=O)C(Cc2ccccc2)NC(=O)C(CC(C)C)NC(=O)C(CCCN)NC(=O)C(C(C)C)NC(=O)C2CCCN2C(=O)C(Cc2ccccc2)NC1=O (stereo unspecified) (cyclo(FPV[Orn]LFPV[Orn]L); configuration not given here)
- normalized growth (locus YAL013W, strain DEP1, active compounds read low): 1.01
- normalized growth (locus YAL021C, strain ccr4, active compounds read low): 0.995
- normalized growth (locus YAL026C, strain drs2, active compounds read low): 0.911
- normalized growth (locus YAL030W, strain snc1, active compounds read low): 1.03
- normalized growth (locus YBL061C, strain skt5, active compounds read low): 1.02
- normalized growth (locus YBR009C, strain hhf1, active compounds read low): 1.01
- normalized growth (locus YBR021W, strain FUR4, active compounds read low): 0.931
- normalized growth (locus YBR023C, strain chs3, active compounds read low): 1.01
- normalized growth (locus YBR171W, strain sec66, active compounds read low): 1.07
- normalized growth (locus YBR229C, strain ROT2, active compounds read low): 1.01
- normalized growth (locus YBR231C, strain swc5, active compounds read low): 0.934
- normalized growth (locus YBR279W, strain paf1, active compounds read low): 1.02
- normalized growth (locus YCL011C, strain gbp2, active compounds read low): 1.02
- normalized growth (locus YCL016C, strain dcc1, active compounds read low): 1
- normalized growth (locus YCL029C, strain bik1, active compounds read low): 0.986
- normalized growth (locus YCL061C, strain MRC1, active compounds read low): 1.03
- normalized growth (locus YCL069W, strain vba3, active compounds read low): 1.03
- normalized growth (locus YCR088W, strain abp1, active compounds read low): 1.03
- normalized growth (locus YDL005C, strain med2, active compounds read low): 1.02
- normalized growth (locus YDL035C, strain GPR1, active compounds read low): 0.992
- normalized growth (locus YDL040C, strain nat1, active compounds read low): 1.02
- normalized growth (locus YDL074C, strain BRE1, active compounds read low): 0.964
- normalized growth (locus YDL101C, strain DUN1, active compounds read low): 1
- normalized growth (locus YDL134C, strain PPH21, active compounds read low): 1.01
- normalized growth (locus YDL185W, strain tfp1, active compounds read low): 0.249 (active)
- normalized growth (locus YDL192W, strain arf1, active compounds read low): 0.104 (active)
- normalized growth (locus YDR001C, strain nth1, active compounds read low): 1.03
- normalized growth (locus YDR069C, strain doa4, active compounds read low): 0.905
- normalized growth (locus YDR101C, strain arx1, active compounds read low): 0.998
- normalized growth (locus YDR137W, strain rgp1, active compounds read low): 0.307 (active)
- normalized growth (locus YDR150W, strain NUM1, active compounds read low): 1.02
- normalized growth (locus YDR159W, strain sac3, active compounds read low): 1.02
- normalized growth (locus YDR162C, strain NBP2, active compounds read low): 1.01
- normalized growth (locus YDR195W, strain ref2): 0.363 (active)
- normalized growth (locus YDR297W, strain sur2, active compounds read low): 1.03
- normalized growth (locus YDR318W, strain mcm21, active compounds read low): 1.01
- normalized growth (locus YDR334W, strain swr1, active compounds read low): 1.02
- normalized growth (locus YDR335W, strain msn5, active compounds read low): 1.05
- normalized growth (locus YDR388W, active compounds read low): 0.989
- normalized growth (locus YDR392W, strain spt3, active compounds read low): 0.963
- normalized growth (locus YDR502C, strain sam2, active compounds read low): 0.997
- normalized growth (locus YEL003W, strain gim4, active compounds read low): 1.01
- normalized growth (locus YEL037C, strain rad23, active compounds read low): 1.04
- normalized growth (locus YEL061C, strain CIN8 (second series), active compounds read low): 1.04
- normalized growth (locus YEL061C, strain CIN8, active compounds read low): 1.02
- normalized growth (locus YER015W, strain faa2, active compounds read low): 1.01
- normalized growth (locus YER016W, strain bim1, active compounds read low): 1.03
- normalized growth (locus YER110C, active compounds read low): 0.987
- normalized growth (locus YER111C, strain swi4, active compounds read low): 1.05
- normalized growth (locus YER155C, strain BEM2 (second series), active compounds read low): 0.775 (active)
- normalized growth (locus YER155C, strain BEM2, active compounds read low): 0.991
- normalized growth (locus YER167W, strain BCK2, active compounds read low): 1.02
- normalized growth (locus YFR010W, strain ubp6, active compounds read low): 1.01
- normalized growth (locus YGL078C, strain dbp3, active compounds read low): 0.993
- normalized growth (locus YGL167C, strain pmr1, active compounds read low): 1.04
- normalized growth (locus YGL173C, strain kem1, active compounds read low): 1.02
- normalized growth (locus YGL227W, strain vid30, active compounds read low): 1.05
- normalized growth (locus YGL240W, strain doc1, active compounds read low): 0.992
- normalized growth (locus YGL248W, strain PDE1, active compounds read low): 1.01
- normalized growth (locus YGL253W, strain hxk2, active compounds read low): 1.03
- normalized growth (locus YGR078C, strain PAC10, active compounds read low): 1.07
- normalized growth (locus YGR135W, strain pre9, active compounds read low): 0.981
- normalized growth (locus YGR229C, strain SMI1, active compounds read low): 0.844
- normalized growth (locus YGR252W, strain gcn5, active compounds read low): 0.924
- normalized growth (locus YHR013C, strain ard1, active compounds read low): 1.1
- normalized growth (locus YHR027C, strain rpn1, active compounds read low): 1.05
- normalized growth (locus YHR030C, strain SLT2, active compounds read low): 1 and 0.948
- normalized growth (locus YHR079C, strain IRE1 (second series), active compounds read low): 1.01
- normalized growth (locus YHR079C, strain IRE1, active compounds read low): 0.993
- normalized growth (locus YHR094C, strain hxt1, active compounds read low): 1.01
- normalized growth (locus YHR129C, strain ARP1, active compounds read low): 1.02
- normalized growth (locus YHR142W, strain chs7, active compounds read low): 1.02
- normalized growth (locus YIL066C, strain RNR3, active compounds read low): 0.999
- normalized growth (locus YIL073C, strain SPO22, active compounds read low): 1.52 [resistant] (active)
- normalized growth (locus YIL125W, strain kgd1, active compounds read low): 1
- normalized growth (locus YIR030C, strain dcg1, active compounds read low): 1
- normalized growth (locus YJL092W, strain hpr5, active compounds read low): 1.04
- normalized growth (locus YJL095W, strain BCK1 (second series), active compounds read low): 1.02
- normalized growth (locus YJL095W, strain BCK1, active compounds read low): 0.965 and 0.972
- normalized growth (locus YJL115W, strain asf1, active compounds read low): 1.07
- normalized growth (locus YJL129C, strain trk1, active compounds read low): 1.01
- normalized growth (locus YJL134W, strain LCB3, active compounds read low): 1.01
- normalized growth (locus YJL154C, strain vps35, active compounds read low): 1.01
- normalized growth (locus YJL164C, strain tpk1, active compounds read low): 1.03
- normalized growth (locus YJL166W, strain qcr8, active compounds read low): 1.02
- normalized growth (locus YJL168C, strain set2, active compounds read low): 1
- normalized growth (locus YJL187C, strain SWE1 (second series), active compounds read low): 0.992
- normalized growth (locus YJL187C, strain SWE1, active compounds read low): 1.04
- normalized growth (locus YJR043C, strain POL32, active compounds read low): 0.983
- normalized growth (locus YJR066W, strain TOR1, active compounds read low): 0.935
- normalized growth (locus YJR075W, strain HOC1, active compounds read low): 1.01
